Test results from PubChem BioAssay (NCATS).
Inconclusive results are not listed. The source made the active and inactive calls. Calls follow the shape of the dose curve; as a rule, active = well fitted inhibition curve with a large enough effect; inconclusive = small, poorly fitted or top-dose-only effect; inactive = flat fitted curve, though single readings scatter.

Experiments:
CRL-7250 = normal cell line; assay: Cytotoxic Profiling of Annotated Libraries Using Quantitative High-Throughput Screening (AID 1296008); conditions: Five cell lines viability, CellTiter-Glo ATP luminescence, 48-72 h; max response: stronger effect = lower value; as to max response: % is scaled to controls: 0 for no effect and ±100 for the full control effect
Method in brief: (§1)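 Cells exposed to compounds for 48 or 72 hr at 37 degrees Celsius. Viability read as ATP-coupled luminescence with CellTiter-Glo after 10 min at room temperature.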

HEK293 = assay: as above; conditions: Five cell lines viability, CellTiter-Glo ATP luminescence, 48-72 h; max response: stronger effect = lower value
Method in brief: as §1

HaCat = assay: as above; conditions: Five cell lines viability, CellTiter-Glo ATP luminescence, 48-72 h; max response: stronger effect = lower value
Method in brief: as §1

KB-3-1 = assay: as above; conditions: Five cell lines viability, CellTiter-Glo ATP luminescence, 48-72 h; max response: stronger effect = lower value
Method in brief: as §1

NIH3T3 = assay: as above; conditions: Five cell lines viability, CellTiter-Glo ATP luminescence, 48-72 h; max response: stronger effect = lower value
Method in brief: as §1

HEK293T = assay: qHTS assay to identify novel small-molecules to repurpose for Merkel cell carcinoma treatment (AID 1296009); conditions: MCC and control cell lines, CellTiter-Glo viability, 72 h; series mostly up to 44.8 µM
Method in brief: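 Cells were treated for 72 hr at 37 degree celsius with compounds in 8- or 11-point dose response. Viability was read by CellTiter-Glo luminescence, normalized to no-cell (cytotoxicity) and DMSO controls.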
Also: nearly all actives have a fitted effect of over 60% in size.

CCNC(=O)[C@@H]1CCCN1C(=O)[C@H](CCCN=C(N)N)NC(=O)[C@H](CC(C)C)NC(=O)[C@@H](C)NC(=O)[C@H](Cc1ccc(O)cc1)NC(=O)[C@H](CO)NC(=O)[C@H](Cc1c[nH]c2ccccc12)NC(=O)[C@H](Cc1cnc[nH]1)NC(=O)[C@@H]1CCC(=O)N1
inactive: outcome (CRL-7250) | outcome (HEK293) | max response (HaCat) -3.68% | max response (KB-3-1) 8.19% | max response (NIH3T3) -1.38% | Potency (HEK293T)

CN1C(=O)N[C@@H](Cc2c[nH]c3c(Cl)cccc23)C1=O
inactive: max response (CRL-7250) -3.21% | outcome (HEK293) | max response (HaCat) -0.267% | max response (KB-3-1) -1.43% | outcome (NIH3T3) | Potency (HEK293T)

CC1CCC(=O)CC(O)C(O)CC(=O)O1 (configuration not stated)
inactive: max response (CRL-7250) -5.97% | outcome (HEK293) | max response (HaCat) 4.62% | max response (KB-3-1) 5.19% | outcome (NIH3T3) | Potency (HEK293T)

COC(=O)C1=CO[C@@H](O[C@@H]2O[C@H](CO)[C@@H](O)[C@H](O)[C@H]2O)[C@@H]2[C@@](C)(O)[C@@H](O)C[C@]12O
inactive: max response (CRL-7250) -11.5% | outcome (HEK293) | max response (HaCat) 3.45% | max response (KB-3-1) 1.93% | max response (NIH3T3) -0.0114% | Potency (HEK293T)

COC1CC(OC2CCC3(C)C(=CCC4C3CCC3(C)C(C(C)O)CCC43O)C2)OC(C)C1OC1OC(C)C(OC2OC(COC3OC(COC4OC(CO)C(O)C(O)C4O)C(O)C(O)C3O)C(O)C(O)C2O)C(OC)C1O (configuration not stated)
inactive: max response (CRL-7250) -10.5% | outcome (HEK293) | max response (HaCat) -1.65% | outcome (KB-3-1) | outcome (NIH3T3) | outcome (HEK293T) inactive [at 9.27 µM]

CC(/C=C/[C@]1(O)[C@@]2(C)CO[C@@]1(C)C[C@@H](O)C2)=C\C(=O)O[C@@H]1O[C@H](CO)[C@@H](O)[C@H](O)[C@H]1O
inactive: outcome (CRL-7250) | outcome (HEK293) | max response (HaCat) -14.2% | outcome (KB-3-1) | outcome (NIH3T3) | Potency (HEK293T)

C=C1C(O[C@@H]2O[C@H](CO)[C@@H](O)[C@H](O)[C@@H]2O)CC2C(C)(C)C(O)CCC2(C)C1CC/C(C)=C\CO (some centres not stated)
inactive: max response (CRL-7250) -10.8% | outcome (HEK293) | max response (HaCat) -5.23% | outcome (KB-3-1) | max response (NIH3T3) -3.89% | Potency (HEK293T)

COc1cccc2c1CCC[C@H]2CN(C)CCc1ccc2ccoc2c1
inactive: outcome (CRL-7250) | outcome (HEK293) | max response (HaCat) 3.47% | max response (KB-3-1) 4.61% | max response (NIH3T3) -8.39% | Potency (HEK293T)

CC1CCCC2OC2C(=O)c2c(O)cc(O)cc2CC(=O)O1 (configuration not stated)
inactive: max response (CRL-7250) -0.57% | outcome (HEK293) | max response (HaCat) -2.51% | max response (KB-3-1) 3.41% | outcome (NIH3T3) | Potency (HEK293T)

O=C(OCC12OC1C=CC(OC(=O)c1ccccc1)C2O)c1ccccc1 (configuration not stated)
inactive: max response (CRL-7250) 4.27% | outcome (HEK293) | max response (HaCat) 0.27% | max response (KB-3-1) 9.03% | max response (NIH3T3) -13.1% | Potency (HEK293T)

NC(=O)c1ccc(OCC2NC(=O)C3CCCN3C2=O)cc1 (configuration not stated)
inactive: max response (CRL-7250) -2.01% | outcome (HEK293) | max response (HaCat) -3.74% | max response (KB-3-1) 6.37% | outcome (NIH3T3) | Potency (HEK293T)

C=C1[C@@H]2[C@H]3OC(=O)C(=C)[C@@H]3CC[C@@](C)(O)[C@@H]2C[C@@H]1O[C@@H]1O[C@H](CO)[C@@H](O)[C@H](O)[C@H]1O
inactive: max response (CRL-7250) -4.93% | outcome (HEK293) | max response (HaCat) -10.8% | max response (KB-3-1) 1.42% | max response (NIH3T3) -3.98% | Potency (HEK293T)

CC1=C(C)C(=O)OC(C(C)(O)C2CCC3C4CC=C5CC(OC6OC(COC7OC(CO)C(O)C(O)C7O)C(O)C(O)C6O)CC(O)C5(C)C4CCC32C)C1 (configuration not stated)
inactive: max response (CRL-7250) -12.7% | outcome (HEK293) | max response (HaCat) -5.11% | max response (KB-3-1) 2.61% | max response (NIH3T3) -0.0747% | Potency (HEK293T)

CCOc1c2c(c(OCC)c3ccccc13)C(=O)N(c1ccc(CC(=O)NS(=O)(=O)c3ccccc3)cc1)C2
inactive: max response (CRL-7250) -1.51% | outcome (HEK293) | max response (HaCat) -7.44% | max response (KB-3-1) 1.17% | max response (NIH3T3) 3.33% | Potency (HEK293T)

COC(=O)C1=CO[C@@H](O[C@@H]2O[C@H](CO[C@@H]3O[C@H](COC(=O)/C=C/c4ccc(O)cc4)[C@@H](O)[C@H](O)[C@H]3O)[C@@H](O)[C@H](O)[C@H]2O)[C@@H]2C(CO)=CC[C@H]12
inactive: max response (CRL-7250) 4.68% | outcome (HEK293) | max response (HaCat) 0.423% | max response (KB-3-1) 6.83% | max response (NIH3T3) 0.0703% | Potency (HEK293T)

CC1(C)CC2C3=CCC4C5(C)CCC(OC6OC(CO)C(O)C(OC7OC(CO)C(O)C(OC8OC(CO)C(O)C(OC9OC(COC%10OC(CO)C(O)C(O)C%10O)C(O)C(O)C9O)C8O)C7O)C6O)C(C)(C)C5CCC4(C)C3(C)CCC2(C(=O)O)CC1O (configuration not stated)
inactive: outcome (CRL-7250) | outcome (HEK293) | max response (HaCat) -4.22% | max response (KB-3-1) -7.8% | max response (NIH3T3) 2.99% | outcome (HEK293T) inactive [at 9.27 µM]

C[C@@H]1O[C@@H](O[C@H]2[C@H](O[C@H]3[C@H](O[C@H]4CC[C@@]5(CO)C(CC[C@]6(C)C5CC=C5C7CC(C)(C)C[C@@H](O)[C@]7(C)CC[C@]56C)C4(C)C)O[C@H](C(=O)O)[C@@H](O)[C@@H]3O)OC[C@@H](O)[C@@H]2O)[C@H](O)[C@H](O)[C@H]1O (some centres not stated)
inactive: outcome (CRL-7250) | outcome (HEK293) | max response (HaCat) 4.17% | max response (KB-3-1) 5.01% | max response (NIH3T3) -0.118% | outcome (HEK293T) inactive [at 9.27 µM]
